According to PubChem BioAssay:
“And” between values parts separate entries of the source, which are not always exact repeats. Equal values may be shown once. The source made the active and inactive calls. Unless noted, the rule behind the calls is not given here.

How the values were obtained:
[1] = circadian clock period modulators, cell-based, LOPAC library, luminescence reporter (AID 2774); conditions: circadian reporter cells, at 7 µM, actives lie on both sides;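 note: values are relative to mean of DMSO wells on each plate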
[2] = test system: Hepatitis C virus NS3 helicase; assay: HCV NS3 helicase inhibitors, primary screen, biochemical, fluorescence polarization, LOPAC1280 library (AID 687035; in the data active = inhibition above about 37%); conditions: Purified HCV NS3 helicase, Cy5-dT15 ssDNA binding fluorescence polarization; hits give high values; concentration not given here
[3] = Cy5 fluorescence quenching or enhancement artefacts, artefact control for HCV NS3 helicase inhibitor project, biochemical, LOPAC1280 (AID 687037); conditions: Cy5-DNA-NS3h complex fluorescence interference counterscreen
[4] = Cy5 fluorescence interference with SSB-bound oligo, artefact control for HCV NS3 helicase inhibitor project, biochemical, NIH Clinical Collection, E. coli SSB (AID 743268)
[5] = test system: Hepatitis C virus NS3 helicase; assay: HCV NS3 helicase inhibitors, primary screen, biochemical, fluorescence polarization, NIH Clinical Collection (AID 743270); conditions: NS3 helicase binding to Cy5-dT15 DNA, hits give high values, concentration not given here
[6] = target: Single-stranded DNA-binding protein (Escherichia coli (strain K12)) (UniProt P0AGE0); assay: E. coli SSB displacement from DNA, counter-screen for HCV NS3 helicase inhibitor project, biochemical, fluorescence polarization, NIH Clinical Collection (AID 743271; in the data active = inhibition above about 28%); conditions: hits give high values, concentration not given here
[7] = fluorescence interference in NS3h assay format, artefact control for HCV NS3 helicase inhibitor project, biochemical, NIH Clinical Collection (AID 743272); conditions: fluorescence interference counterscreen, hits give low values;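 note: HCV NS3 helicase with a Cy5 labelled single stranded DNA probe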
[8] = test system: Neuropilin-2 / VEGF-C interaction (human); assay: inhibitors of NRP2–VEGF-C binding, biochemical, microplate binding format, z-score (AID 743281); conditions: microplate NRP2/VEGF-C binding assay; hits give low values
[9] = modulation of C. elegans fzo-1 (AID 1259413);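 note: fzo-1 mutant C. elegans worms in liquid wells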; conditions: C. elegans fzo-1 modulator screen, mean read-out; hits give high values
[10] = phospholipid biosynthesis inhibitors in animal cells, primary screen, cell-based, LOPAC library, screen 4 (AID 1347384); conditions: phospholipid biosynthesis inhibition screen, at 10 µM
F380Y = assay: modulators of BK channel variants, profiling panel, selectivity assay, cell-based, U2OS BacMam, thallium flux, beta subunits (AID 1259406;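 active = thallium flux through the channel raised or lowered by more than 3 SD from vehicle-only wells, actives on both sides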;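 note: initial slope of Thallos dye fluorescence rise after thallium is added; log ratio against the mean of 0.3% DMSO vehicle wells on the same plate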); conditions: at 30 µM
F380Y/beta1 = assay: as above; conditions: at 30 µM
F380Y/beta2Delta = assay: as above; conditions: at 30 µM
F380Y/beta4 = assay: as above; conditions: at 30 µM
[11] = target: Calcium-activated potassium channel subunit alpha-1 (Homo sapiens) + Leucine-rich repeat-containing protein 26 (Homo sapiens) (UniProt Q12791+Q2I0M4); assay: as above; conditions: F380Y/Slo1WT/gamma1, at 30 µM
R275C = assay: as above; conditions: at 30 µM
R275C/beta1 = assay: as above; conditions: at 30 µM
R275C/beta2Delta = assay: as above; conditions: at 30 µM
R275C/beta4 = assay: as above; conditions: at 30 µM
R275C/Slo1WT/beta2 = assay: as above; conditions: at 30 µM

Sequence of Calcium-activated potassium channel subunit alpha-1 (Homo sapiens) + Leucine-rich repeat-containing protein 26 (Homo sapiens) (Q2I0M4 whole entry, looked up, one chain of several): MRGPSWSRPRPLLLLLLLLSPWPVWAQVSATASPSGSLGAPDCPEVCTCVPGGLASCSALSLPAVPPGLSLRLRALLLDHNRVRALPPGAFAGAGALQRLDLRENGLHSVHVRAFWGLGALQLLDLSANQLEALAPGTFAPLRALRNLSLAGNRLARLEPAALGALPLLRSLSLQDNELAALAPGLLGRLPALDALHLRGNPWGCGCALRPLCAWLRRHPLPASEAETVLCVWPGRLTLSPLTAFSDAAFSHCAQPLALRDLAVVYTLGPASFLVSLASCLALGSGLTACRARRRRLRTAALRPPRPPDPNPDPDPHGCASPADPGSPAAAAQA

COc1ccc2[nH]cc(CCN)c2c1
inactive: period change [1] -0.125 h | inhibition [2] -2% | fluorescence ratio (interference) [3] 1 | fluorescence ratio [4] 0.98 | inhibition [5] -1.09% | inhibition [6] 3.54% | fluorescence ratio [7] 0.97 | z-score [8] 0.413 | mean signal [9] 258 | outcome [10] | log fold change Tl+ flux (F380Y) 0.0218 | log fold change Tl+ flux (F380Y/beta1) 0.0119 | log fold change Tl+ flux (F380Y/beta2Delta) -0.052 | log fold change Tl+ flux (F380Y/beta4) -0.0167 | log fold change Tl+ flux [11] -0.0293 | log fold change Tl+ flux (R275C) -0.061 | log fold change Tl+ flux (R275C/beta1) -0.0101 | log fold change Tl+ flux (R275C/beta2Delta) -0.00391 | log fold change Tl+ flux (R275C/beta4) 0.0135 | log fold change Tl+ flux (R275C/Slo1WT/beta2) 0.00615

O=c1c2ccccc2[se]n1-c1ccccc1
inactive: period change [1] -0.02 h | inhibition [2] -2% | fluorescence ratio (interference) [3] 1 | fluorescence ratio [4] 1 | inhibition [6] -0.39% | fluorescence ratio [7] 1.05 | z-score [8] 0.167 | mean signal [9] 217
active: inhibition [5] 99.3%

Clc1ccc(COC(Cn2ccnc2)c2ccc(Cl)cc2Cl)c(Cl)c1 (stereo not given)
inactive: fluorescence ratio [4] 0.96 | inhibition [5] 6.82% | inhibition [6] 4.86% | fluorescence ratio [7] 0.93 | mean signal [9] 182 | log fold change Tl+ flux (F380Y) -0.0473 | log fold change Tl+ flux (F380Y/beta1) -0.101 | log fold change Tl+ flux (F380Y/beta2Delta) -0.0262 | log fold change Tl+ flux [11] 0.0222 | log fold change Tl+ flux (R275C) -0.0411 | log fold change Tl+ flux (R275C/beta1) 0.0424 | log fold change Tl+ flux (R275C/beta2Delta) -0.0245 | log fold change Tl+ flux (R275C/beta4) 0.0768 | log fold change Tl+ flux (R275C/Slo1WT/beta2) 0.0237
active: log fold change Tl+ flux (F380Y/beta4) -0.445

O=C1CC[C@@]2(O)[C@H]3Cc4ccc(O)c5c4[C@@]2(CCN3CC2CC2)[C@H]1O5
inactive: log fold change Tl+ flux (F380Y) 0.00675 | log fold change Tl+ flux (F380Y/beta1) -0.0461 | log fold change Tl+ flux (F380Y/beta2Delta) 0.00968 | log fold change Tl+ flux (F380Y/beta4) -0.0353 | log fold change Tl+ flux [11] -0.0199 | log fold change Tl+ flux (R275C) -0.0442 | log fold change Tl+ flux (R275C/beta1) 0.0294 | log fold change Tl+ flux (R275C/beta2Delta) -0.0407 | log fold change Tl+ flux (R275C/beta4) -0.0587 | log fold change Tl+ flux (R275C/Slo1WT/beta2) 0.0463

CC[C@@]1(O)C(=O)OCc2c1cc1n(c2=O)Cc2cc3ccccc3nc2-1
inactive: period change [1] -0.48 h | inhibition [2] 0% | fluorescence ratio (interference) [3] 1 | outcome [10]

CC[C@@H](CO)NC(=O)[C@@H]1C=C2c3cccc4[nH]cc(c34)C[C@H]2N(C)C1
inactive: period change [1] 0.19 h | inhibition [2] -5% | fluorescence ratio (interference) [3] 1 | outcome [10]

NC(=O)CS(=O)C(c1ccccc1)c1ccccc1 (stereo not given)
inactive: fluorescence ratio [4] 1 | inhibition [5] 0.4% | inhibition [6] -3.18% | fluorescence ratio [7] 0.98 | z-score [8] 0.787 | mean signal [9] 263 | log fold change Tl+ flux (F380Y) -0.0264 | log fold change Tl+ flux (F380Y/beta1) 0.0487 | log fold change Tl+ flux (F380Y/beta2Delta) 0.0296 | log fold change Tl+ flux (F380Y/beta4) 0.00509 | log fold change Tl+ flux [11] -0.00311 | log fold change Tl+ flux (R275C) -0.0429 | log fold change Tl+ flux (R275C/beta1) 0.0162 | log fold change Tl+ flux (R275C/beta2Delta) 0.0129 | log fold change Tl+ flux (R275C/beta4) 0.0208 | log fold change Tl+ flux (R275C/Slo1WT/beta2) 0.0297

C=CCN1CC[C@]23c4c5ccc(O)c4O[C@H]2C(=O)CC[C@@]3(O)[C@H]1C5
active: fluorescence ratio [4] 0.104
inactive: inhibition [5] -4.09% | inhibition [6] -4.29% | fluorescence ratio [7] 1.04 | log fold change Tl+ flux (F380Y) -0.039 | log fold change Tl+ flux (F380Y/beta1) 0.0814 | log fold change Tl+ flux (F380Y/beta2Delta) 0.0141 | log fold change Tl+ flux (F380Y/beta4) 0.0525 | log fold change Tl+ flux [11] -0.00699 | log fold change Tl+ flux (R275C) 0.034 | log fold change Tl+ flux (R275C/beta1) 0.000161 | log fold change Tl+ flux (R275C/beta2Delta) 0.0302 | log fold change Tl+ flux (R275C/beta4) 0.00421 | log fold change Tl+ flux (R275C/Slo1WT/beta2) 0.0157

FC(F)(F)c1cccc(N2CCNCC2)c1
inactive: fluorescence ratio [4] 1.01 | inhibition [5] -2.77% | inhibition [6] -3.95% | fluorescence ratio [7] 0.93 | z-score [8] -0.497 | mean signal [9] 282 | log fold change Tl+ flux (F380Y) -0.0132 | log fold change Tl+ flux (F380Y/beta2Delta) 0.0279 | log fold change Tl+ flux [11] -0.00699 | log fold change Tl+ flux (R275C) 0.0139 | log fold change Tl+ flux (R275C/beta1) 0.0717 | log fold change Tl+ flux (R275C/beta2Delta) 0.00655

CC(C)CC(N(C)C)C1(c2ccc(Cl)cc2)CCC1 (stereo not given)
inactive: fluorescence ratio [4] 1.01 and 0.96 | inhibition [5] -0.22% and -8.08% | inhibition [6] -1.97% and 1.97% | fluorescence ratio [7] 1.01 and 0.95 | outcome [8] | z-score [8] -0.0182 | mean signal [9] 232

COc1cc2c(cc1OC)[C@@]13CCN4CC5=CCO[C@H]6CC(=O)N2[C@H]1[C@H]6[C@H]5C[C@H]43
inactive: fluorescence ratio [4] 0.94 | inhibition [5] -2.84% | inhibition [6] 2.76% | fluorescence ratio [7] 0.89 | z-score [8] -0.249 | mean signal [9] 265 | log fold change Tl+ flux (F380Y) 0.0307 | log fold change Tl+ flux (F380Y/beta1) -0.0206 | log fold change Tl+ flux (F380Y/beta2Delta) -0.0179 | log fold change Tl+ flux (F380Y/beta4) 0.0166 | log fold change Tl+ flux [11] -0.0482 | log fold change Tl+ flux (R275C) -0.0395 | log fold change Tl+ flux (R275C/beta1) 0.0112 | log fold change Tl+ flux (R275C/beta2Delta) -0.0452 | log fold change Tl+ flux (R275C/beta4) -0.00487 | log fold change Tl+ flux (R275C/Slo1WT/beta2) -0.0314

Cc1nccc2c1[nH]c1ccccc12
inactive: period change [1] 0.11 h | inhibition [2] -1% | fluorescence ratio (interference) [3] 1 | outcome [10]

c1ccc2c3c([nH]c2c1)CNCC3
inactive: fluorescence ratio [4] 0.93 | inhibition [5] 0.66% | inhibition [6] 5.12% | fluorescence ratio [7] 0.91 | z-score [8] -0.415 | mean signal [9] 258 | log fold change Tl+ flux (F380Y) -0.00245 | log fold change Tl+ flux (F380Y/beta1) -0.00595 | log fold change Tl+ flux (F380Y/beta2Delta) -0.0184 | log fold change Tl+ flux (F380Y/beta4) -0.0163 | log fold change Tl+ flux [11] 0.00353 | log fold change Tl+ flux (R275C) 0.0253 | log fold change Tl+ flux (R275C/beta1) -0.0273 | log fold change Tl+ flux (R275C/beta2Delta) -0.0332 | log fold change Tl+ flux (R275C/beta4) -0.016 | log fold change Tl+ flux (R275C/Slo1WT/beta2) -0.0345

NCCc1c[nH]c2ccccc12
inactive: period change [1] 0.085 h | inhibition [2] 0% | fluorescence ratio (interference) [3] 1 | outcome [10]

O=C(O)CC[N+](=O)[O-]
inactive: period change [1] -0.005 h | inhibition [2] -3% | fluorescence ratio (interference) [3] 1 | outcome [10]

CC[C@@H]1C(=O)OC[C@@H]1Cc1cncn1C
inactive: period change [1] -0.045 h and -0.055 h | inhibition [2] -2% and 1% | fluorescence ratio (interference) [3] 1

CN1C2CCC1CC(OC(c1ccccc1)c1ccccc1N)C2 (stereo not given)
inactive: period change [1] 0.055 h | inhibition [2] -3% | fluorescence ratio (interference) [3] 1 | outcome [10]

OC1CCCCC1N1CCC(c2ccccc2)CC1 (stereo not given)
inactive: period change [1] 0.065 h | inhibition [2] -4% | fluorescence ratio (interference) [3] 1 | outcome [10]

NC(N)=NOCC[C@H](N)C(=O)O
inactive: period change [1] -0.04 h | inhibition [2] 2% | fluorescence ratio (interference) [3] 1 | outcome [10]
